# Measured values taken from PubChem BioAssay AID1851 (National Center for Advancing Translational Sciences (NCATS), 2009).
# Where “and” joins values, the source holds several entries; their conditions need not be identical. Identical values can stand only once. About 4,000 (25%) of roughly 16,000 compounds were called active. Inconclusive results (about 26%) are left out. The call rests on the fitted dose curve; in most records, active means well fitted curve in the direction sought with a large enough effect; inconclusive means small, poorly fitted or top-dose-only effect, or effect the other way; inactive means no such curve, though single readings can be large or run the other way. A selection follows. More than one record can exist for a structure, and the calls need not agree.
# Biological target: Cytochrome P450 2C9 (Homo sapiens) (UniProt P11712)
# Sequence (P11712 whole entry, looked up): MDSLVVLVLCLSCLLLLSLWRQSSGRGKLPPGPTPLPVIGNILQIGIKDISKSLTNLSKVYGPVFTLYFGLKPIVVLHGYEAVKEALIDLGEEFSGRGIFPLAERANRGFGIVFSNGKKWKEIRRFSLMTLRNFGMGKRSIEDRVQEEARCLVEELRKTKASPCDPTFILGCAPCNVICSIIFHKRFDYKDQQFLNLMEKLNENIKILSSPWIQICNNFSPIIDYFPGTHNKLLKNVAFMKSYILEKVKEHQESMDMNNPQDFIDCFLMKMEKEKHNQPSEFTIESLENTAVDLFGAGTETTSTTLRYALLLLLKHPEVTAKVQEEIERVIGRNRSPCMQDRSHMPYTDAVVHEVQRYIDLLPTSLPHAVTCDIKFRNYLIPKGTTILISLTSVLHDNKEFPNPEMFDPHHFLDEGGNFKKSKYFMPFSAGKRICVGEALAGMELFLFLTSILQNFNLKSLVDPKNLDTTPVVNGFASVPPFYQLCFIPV
# Experiment: Cytochrome panel assay with activity outcomes
# Conditions: recombinant CYP, pro-luciferin dealkylation, luminescence, p450-cyp2c9; series mostly up to 57.1 µM; activity, negative = inhibition: at the top concentration
# On the % scale 0 is the no-effect control and ±100 the full control effect.
Structure (SMILES),AC50,"activity, negative = inhibition"
COc1ccc(-c2noc(C3CCCN(C(=O)c4ccccc4OC)C3)n2)cc1OC (centres undefined),11.2 µM (active),–
O=C(O)c1nn(-c2ccccc2-c2n[nH]c(=O)[nH]c2=O)c(=O)[nH]c1=O,–,-7.45% [at 11.4 µM] (inactive)
CC(C)c1ccc(/C=C2\C=C(c3ccc4ccccc4c3)OC2=O)cc1,–,-10% [at 11.4 µM] (inactive)
c1ccc2c(NC3CCNCC3)nc(-c3ccoc3)nc2c1,–,-0.161% [at 2.29 µM] (inactive)
Cc1ccc(C)c(NC(=O)C2CC3c4ccccc4C2c2ccccc23)c1 (centres undefined),5.01 µM (active),–
N=C(N)S[C@H]1c2ccccc2-c2cc([N+](=O)[O-])ccc21,–,-26% [at 11.4 µM] (inactive)
O=C(c1ccco1)N1CCC2(CCN(Cc3nccs3)CC2)CC1,–,3.85% (inactive)
COc1cccc(-c2nc(NCc3cccnc3)c3ccccc3n2)c1,–,-29.9% [at 2.29 µM] (inactive)
CCOC(=O)c1ccc(N/C(=N\S(=O)(=O)c2ccccc2C)c2ccccc2)cc1,3.98 µM (active),–
Cn1cccc1C(=O)N1CCC[C@@]2(CCN(c3ccccc3)C2)C1,–,-11.1% (inactive)
CO[C@@H]1COC(=O)C/C=C\[C@@H](C)[C@H](OC)COC(=O)[C@@H](C)COC(=O)C/C=C\[C@H]1C,–,11.9% [at 11.4 µM] (inactive)
O=C(O)[C@@H]1[C@@H](C(=O)NCc2ccccn2)[C@@H]2C=C[C@@H]1O2,–,1.33% [at 11.4 µM] (inactive)
O=C1[C@H]2[C@H]3[C@H](O)[C@H](O)C/C(=N/OCc4ccccc4)[C@@H]3CC[C@@H]2C(=O)N1Cc1ccc2c(c1)OCO2,–,-27.6% [at 11.4 µM] (inactive)
CCCOc1ccc(C2C(=O)N(C3CCCCC3)CC(=O)N2C2CC2)cc1OC (centres undefined),10 µM (active),–
C[N+](C)(C)/N=C\c1ccc(O)c(O)c1,–,-5.12% [at 11.4 µM] (inactive)
Cc1cnc(CNc2ccnc(-c3ccccc3Cl)n2)cn1,–,7.84% [at 2.29 µM] (inactive)
CCN1CCc2c(sc(NC(=S)NC(=O)c3ccccc3)c2C#N)C1,–,-29.2% (inactive)
Cc1cccc(C)c1-n1c(SCC(=O)NCc2ccco2)nc2ccccc2c1=O,14.1 µM (active),–
CC1CCc2c(C(=O)Nc3nccs3)csc2C1 (centres undefined),3.16 µM (active),–
COc1ccccc1CCn1c(=O)c(-c2ccc(F)c(F)c2)nc2cncnc21,6.31 µM (active),–
CCCC[C@@H]1C[C@H]1C(NC(=O)Cc1ccccc1)c1ccc(-c2ccccc2)cc1 (some centres undefined),–,-22.7% (inactive)

Structure (SMILES),AC50,"activity, negative = inhibition"
CC1=CC(=O)N(c2cccc(C(F)(F)F)c2)C1c1ccc(Cl)cc1 (centres undefined),12.6 µM (active),–
N[C@]1(C(=O)O)CCc2cc(P(=O)(O)O)ccc21,–,-9.65% (inactive)
CC(=O)OC[C@@H]1O[C@H](C/C=N\O[C@@H](C)c2cn([C@H]3COC[C@H]3O)nn2)C=C[C@@H]1OC(C)=O,–,17.7% [at 11.4 µM] (inactive)
O=C(c1ccco1)N1CCC2(CCCN(c3ccccc3)C2)CC1,–,9.69% (inactive)
Cc1ccc(-n2c(O)cnc2Nc2nc(C)cc(C)n2)cc1,–,4.21% (inactive)
COc1cccc(Nc2ncc3nc(C)c(=O)n(C)c3n2)c1,–,-11.4% (inactive)
CC1CCCC(n2c(=S)[nH]c3ccccc3c2=O)C1C (centres undefined),3.55 µM (active),–
Nc1nccc(Nc2ccc(S(N)(=O)=O)cc2)n1,–,-3.1% [at 11.4 µM] (inactive)
C[C@H](O/N=C1/[C@H]2O[C@@H]2[C@@H](O)[C@H]2[C@H]1CCn1c(=O)n(-c3ccccc3)c(=O)n12)c1cn([C@H](CO)Cc2ccccc2)nn1,–,-5.06% [at 11.4 µM] (inactive) and -0.376% [at 11.4 µM] (inactive)
Cc1ccc(NC(=O)CN2CCC(NC(=O)Cc3ccccc3)CC2)cc1C,15.8 µM (active),–
CC(=O)c1cc(NC(=O)c2ccccc2)c(=O)oc1/C=C/N(C)C,–,-16.5% (inactive)
O=c1cnc2cnc(Oc3ccccc3)nc2n1CCc1ccccc1,3.16 µM (active),–
O=S(=O)(c1cccc2nsnc12)N1CCCC1,3.55 µM (active),–
COC(=O)c1sccc1NC(=O)CSc1ccccc1NS(=O)(=O)c1ccc(Cl)cc1,1.78 µM (active),–
COc1ccc(NC(=O)C2CC(=O)NC3=C2C(=O)CC(C)(C)C3)cc1 (centres undefined),–,-7.67% (inactive)
Cn1ncc(C#N)c1/N=C/N1CCCCCC1,–,-21.1% (inactive)
COc1ccc2c(C)cc(N3CCOCC3)nc2c1,–,11.4% (inactive)
O=C(O)CN1CCN(Cc2ccc(F)cc2Cl)C1=O,0.316 µM (active),–
Cc1ccc(C(=O)N/N=C/c2ccc(S(=O)(=O)O)o2)c(Cl)c1,–,-29.6% (inactive)
O=C(/C=C/c1ccccc1)NC(NC(=S)Nc1ccc(Cl)cc1)C(Cl)(Cl)Cl (centres undefined),0.562 µM (active),–
Cc1ccccc1-c1cc(-c2ccccc2O)on1,8.91 µM (active),–

Structure (SMILES),AC50,"activity, negative = inhibition"
COC(=O)[C@@H]1CC[C@H](C)[C@@H](c2ccc(C)cc2)N1C(=O)c1ccc(/C=N\OC[C@@H]2O[C@H](c3ccccc3)C=C[C@@H]2Oc2ccc(OC)cc2)cc1,–,-16.2% [at 11.4 µM] (inactive)
COC(=O)CSC(C(=O)Nc1ccc(C)c(C)c1)c1ccccc1 (centres undefined),1.78 µM (active),–
CCN1CCN(c2nn3c(=O)c4ccccc4nc3c3ccccc23)CC1,–,-10.3% (inactive)
O[C@H](CNc1ccccn1)c1ccccc1,–,-4.96% [at 11.4 µM] (inactive)
O=C(c1cnccn1)N1CCC2(CC1)CN(c1ccccn1)C2,–,3.85% (inactive)
CCOC(=O)C1=NNC2(c3ccc(Cl)cc3)C(=O)N(c3cc(C)cc(C)c3)C(=O)C12 (centres undefined),3.55 µM (active),–
CC1CCN(C(NC(=O)c2ccco2)C(=O)c2ccccc2)CC1 (centres undefined),2.51 µM (active),–
COc1ccc(CNc2ncncc2-c2ccc(C(=O)N(C)C)cc2)c(OC)c1,–,-28.8% [at 2.29 µM] (inactive)
CC(C)N(CCC(=O)c1ccc2ccccc2c1)Cc1ccccc1,12.6 µM (active) and inactive,–
CC1(C)OC(=O)NC1=O,–,1.46% [at 25.6 µM] (inactive)
CO[C@@H](C(C)C)[C@@H](C)[C@@H]1OC(=O)C[C@@H]1O,–,-15.2% [at 11.4 µM] (inactive)
CN(C)c1ncc2nc(-c3cc(F)cc(F)c3)c(=O)n(C[C@H]3CCCO3)c2n1,–,19.4% (inactive)
COc1ccccc1CN1CCC2(CC1)CCN(S(=O)(=O)c1ccccc1)CC2,–,8.41% (inactive)
CCN1C(=O)[C@H]2[C@@H]3[C@H](O)[C@H](O)CC(=O)[C@H]3CC[C@H]2C1=O,–,17.2% [at 11.4 µM] (inactive) and 0.779% [at 11.4 µM] (inactive)
Cc1c(Cl)cccc1NC(=O)CN1CCC(C(O)(c2ccccc2)c2ccccc2)CC1,2 µM (active),–
COc1cc2ccccc2cc1C(=O)Nc1ccc(S(=O)(=O)Nc2cc(C)on2)cc1,12.6 µM (active),–
CN1CCCC[C@@H]1CCN1CCCCC1,–,-2.28% [at 11.4 µM] (inactive)
CC1(C)CC(=O)c2cnc(N)nc2C1,–,-20% (inactive)
Cc1ccc(S(=O)(=O)N2CCN(Cc3ccccc3C(F)(F)F)CC2)cc1,39.8 µM (active),–
NCCCc1c(-c2ccccc2)nc(N)[nH]c1=O,–,-12.1% [at 11.4 µM] (inactive)
Cc1nnc(-c2cnn(-c3ccccc3)c2N)n1Cc1ccncc1,14.1 µM (active),–

Structure (SMILES),AC50,"activity, negative = inhibition"
COc1cc(/C=C2/C(=N)N3C=CSC3=NC2=O)ccc1OCCCOc1ccccc1C,0.708 µM (active),–
Cc1nc2cnc(Oc3cccc(Cl)c3)nc2n(C[C@H]2CCCO2)c1=O,–,-12.1% (inactive)
COc1ccccc1-c1nc(NC2CC2)c2ccccc2n1,–,5.77% [at 2.29 µM] (inactive)
Cc1ccccc1-c1cncnc1NC1CCNCC1,–,1.54% [at 2.29 µM] (inactive)
N[C@H](C(=O)O)c1ccc(O)c(C(=O)O)c1,–,7.54% (inactive)
CN1CCN(c2ncc3nc(-c4cc(F)cc(F)c4)c(=O)n(C4CC4)c3n2)CC1,10 µM (active),–
O=C1N(c2ccccc2)c2ccccc2C1(Cc1ccncc1)Cc1ccncc1,7.94 µM (active),–
O=C(c1cnccn1)N1CCC2(CC1)CCN(C(c1ccccc1)c1ccccc1)CC2,–,4.12% (inactive)
O=[N+]([O-])C1=CC=C2C(=NC3(CCCCC3)N2O)C1=NC1CCCCC1,3.55 µM (active),–
N#Cc1cccc(NC(=O)N2CCCC3(CCN(C(=O)c4csnn4)CC3)C2)c1,–,0.0244% (inactive)
CC(=O)N[C@@H](Cc1c[nH]c2ccccc12)C(=O)OCc1cc(C(F)(F)F)cc(C(F)(F)F)c1,–,2.21% (inactive)
COc1ccccc1-c1cncnc1-n1ccnc1,–,-14.3% [at 2.29 µM] (inactive)
Cc1nc2c(c(-c3ccccc3)c1C#N)C(=O)c1ccccc1-2,0.447 µM (active),–
COc1ccc([N+](=O)[O-])cc1COc1ccc2c(-c3ccccc3)cc(=O)oc2c1,7.08 µM (active),–
Cc1nc2c(C#N)c(C)[nH]n2c(=O)c1Cc1ccccc1,7.08 µM (active),–
ClC(Cl)(Cl)C(N1CCN(c2ccccc2)CC1)N1CCN(c2ccccc2)CC1,–,18.4% [at 11.4 µM] (inactive)
Cc1ccc(C)c(NC(=O)Cn2c([N+](=O)[O-])cnc2C)c1,–,-22.3% (inactive)
Fc1ccc(-c2cnc(-c3cccs3)o2)cc1,12.6 µM (active),–
Cc1ccc(OCCCC(=O)Nc2ccccc2C(F)(F)F)cc1,7.94 µM (active),–
CC1CN(C(=O)CN2C(=O)NC3(CCCCCC3)C2=O)CC(C)O1 (centres undefined),inactive,–
O=C(Nc1nnc(C2CC2)s1)C1Cc2ccccc2CN1S(=O)(=O)c1ccccc1F (centres undefined),3.16 µM (active),–
